Beta apoptosis: inhibitors of cytokine-induced beta cell apoptosis, primary screen, luminescence; INS-1E cytokine-induced death, ATP luminescence, 48 h; percent of positive-control rescue, neutral wells zero; protection from apoptosis, % (test concentration not listed); 300,000 tested, 0.8% active; AID 435005, 2010;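 active = Every replicate reaches about 75%, or at least half do and their mean reaches it too, limit read from the data; inconclusive = At least half of replicates reach the limit but their mean does not; inactive = Under half of replicates reach the limit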;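 also: higher means more ATP so stronger rescue from cytokine killing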
Jurkat NFkB inh: inhibitors of induced NF-kB luciferase reporter, primary screen, TCR NF-kB activation inhibitor project, cell-based, luminescence, uHTS. Jurkat, PMA/ionomycin-induced NF-kB luciferase reporter. inhibition, % at 4 µM. 330,000 tested, 0.53% active; in the data active = inhibition above about 50%
A1 inh: caspase 3/7 activation in MEF A1-2A-BIM cells, primary screen, A1 inhibitor project, cell-based, luminescence, HTS; Caspase-Glo 3/7 luminescence, 3 h; percent of clofoctol response, vehicle zero; caspase activation, % (concentration not given with the values); 330,000 tested, 0.066% active; AID 2462, 2010;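 active = over half of replicate activation scores above 10%, or exactly half above 10 with the replicate mean above 10; inconclusive = replicate mean below 10 yet half the replicates above 10; inactive = over half of replicates below 10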
Mdm2 MdmX PPI: inhibitors of human Mdm2-MdmX association, primary screen, cell-based, luminescence, split luciferase, SaOS-2, uHTS. Protein Mdm4 (Homo sapiens) + E3 ubiquitin-protein ligase Mdm2 (Homo sapiens), …. 330,000 tested, 3% active. inhibition, % at 8 µM. SaOS-2 split-luciferase Mdm2/MdmX complementation. AID 485346, 2010;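 active = inhibition of at least 50% at 8 µM in the primary screen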
NTR1 ag: agonists of human NTR1, primary screen, imaging, U2OS cells, beta-arrestin-GFP, high content. AID 493036, 2011. NTR1-U2OS beta-arrestin-GFP spot imaging, agonist mode. activation, % at 20 µM. 330,000 tested, 0.17% active. Neurotensin receptor type 1 (Homo sapiens), P30989;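 active = activation at or above 40% of the spot to cytoplasm intensity ratio, with at least 20 cells analyzed; inconclusive = wells under 20 cells, flagged as cytotoxic or low count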
697 NFkB inh: inhibitors of PMA/ionomycin-induced NF-kB reporter, 697 cells, primary screen, B-cell NF-kB inhibitor project, cell-based, luminescence, uHTS; inhibition, % at 4 µM; 330,000 tested, 0.33% active; 697 B-cell NF-kB luciferase reporter, 16 h; AID 435022, 2010; in the data active = inhibition above about 35%
Mdm2-MdmX conf: Mdm2-MdmX complex disruptors, retested hits, confirmation, luminescence, single concentration | inhibition, % at 8 µM | shares compounds with Mdm2 MdmX PPI | 10,000 tested, 55% active | Mdm2-MdmX binding, luminescent assay; in the data active = inhibition above about 40%
FLuc counter: full-length luciferase signal inhibition, confirmation, counter-screen for Mdm2/MdmX interaction inhibitor project, cell-based, single concentration, SaOS-2; SaOS-2 full-length luciferase counterscreen, luminescence; AID 504607, 2011; inhibition, % at 8 µM; 6,200 tested, 77% active; shares compounds with Mdm2 MdmX PPI;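 active = mean inhibition at 8 µM reaching about 37%, which flags the compound as non-specific, limit read from the data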;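 also: p53-null SaOS-2 cells with luciferase driven by a doxycycline-inducible promoter; compound on cells about two nights before reading with doxycycline added after day one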
Large screens that a line does not name were inactive (follow-up assays come after a bar, where shown). This is a sample that favours compounds with a hit; in the whole collection about 3.8% have one here.

Cc1ccc(-c2nnc(N3CCN(C(=O)c4cccs4)CC3)c3ccccc23)cc1	Mdm2 MdmX PPI 55.0 | Mdm2-MdmX conf inactive
CC[C@H](C)C(=O)O[C@H]1CCC=C2C=C[C@H](C)[C@H](CC[C@@H]3C[C@@H](O)CC(=O)O3)[C@H]21	none
Cc1onc(-c2ccccc2)c1-c1nnc(-c2ccccc2C(F)(F)F)o1	A1 inh inconclusive
Cc1ccc2cc3c(N)c(C(=O)N4CC(=O)Nc5ccccc54)sc3nc2c1	Mdm2 MdmX PPI 64 | Mdm2-MdmX conf 57 | FLuc counter 83
Cc1cccc(NC(=O)Nc2cccc(C#N)c2)n1	none
CCN(C[C@H]1N[C@@](CC)(C(=O)OC)[C@H]2C(=O)N(Cc3ccccc3)C(=O)[C@@H]12)S(=O)(=O)c1ccc(C)cc1	none
Cc1nc2cc(Cl)c(Cl)cc2n1-c1ccccn1	none
O=C(NC1CCCc2ccccc21)c1ccccc1 (centres undefined)	none (no result: Beta apoptosis)
CCN1C(=O)[C@H]2[C@@H](c3ccc(-c4cccc(Cl)c4)cc3)N[C@@](CC(C)C)(C(=O)OC)[C@H]2C1=O	Mdm2 MdmX PPI 52 | Mdm2-MdmX conf inactive
CCCn1c(N)c(C(=O)COC(=O)CNC(=O)c2ccc(C)c(C)c2)c(=O)n(C)c1=O	none (no result: Beta apoptosis, A1 inh)
O=C(c1cnn2c1NC(c1ccco1)CC2C(F)(F)F)N1CCN(c2cccc(Cl)c2)CC1 (centres undefined)	Mdm2 MdmX PPI 59 | Mdm2-MdmX conf 51 | FLuc counter 56
Nc1ccc(Oc2ccc3c(c2)C(=O)NC3=O)cc1	none
CCN(CC)S(=O)(=O)c1cc(NC(=O)C(C)OC(=O)c2[nH]c(C)c(C(C)=O)c2C)ccc1C (centres undefined)	Mdm2 MdmX PPI 51 | Mdm2-MdmX conf 41 | FLuc counter 43
Nc1c(S(=O)(=O)c2cccc(Cl)c2)c2nc3ccccc3nc2n1/N=C/c1ccc(O)c(O)c1	Mdm2 MdmX PPI 83.6 | Mdm2-MdmX conf inactive
Cc1ccc(-c2nc(NC(=O)c3nn(C)cc3[N+](=O)[O-])sc2C)cc1C	Beta apoptosis 107.0, A1 inh 38.9, Mdm2 MdmX PPI 80.8 | Mdm2-MdmX conf 100.2 | FLuc counter 51.5
Cc1ccc(NC(=O)Cc2ccccc2F)cc1S(=O)(=O)N1CCCCCC1	none
COc1ccc(C(=O)N=C2SC3CS(=O)(=O)CC3N2c2ccccc2)cc1OC (centres undefined)	none
COc1cccc(/C=N/NC(=O)CNC(=O)C(c2ccccc2)c2ccccc2)c1O	Mdm2 MdmX PPI 57 | Mdm2-MdmX conf 68 | FLuc counter inactive
CCOC(=O)c1sc(NC(=O)c2c(C)nn(Cc3ccccc3)c2C)cc1C	Beta apoptosis 88, Mdm2 MdmX PPI 53 | Mdm2-MdmX conf inactive
Cc1ccc(C)c(C(=O)Cn2c(NCCO)nc3ccccc32)c1	none
Cc1cccc(C)c1NC(=O)c1nc(S(=O)(=O)Cc2ccccc2)ncc1Cl	Mdm2 MdmX PPI 68.1 (no result: Beta apoptosis, A1 inh) | Mdm2-MdmX conf 97.7 | FLuc counter inactive
O=C(NN=C(c1ccccc1)c1ccccn1)c1ccccc1	Beta apoptosis 103, Mdm2 MdmX PPI 91 | Mdm2-MdmX conf 58 | FLuc counter inactive
COC(=O)[C@]1(Cc2ccccc2)N[C@H](c2ccc(-c3ccccc3)cc2)[C@@H]2C(=O)N(C)C(=O)[C@@H]21	none
CC(C)Cc1nc2oc3c(Cl)ncnc3c2c2c1CCC2	Mdm2 MdmX PPI 100 | Mdm2-MdmX conf 70 | FLuc counter 51
COc1ccc(Nc2nc(N3CCCC3)nc(N3CCCC3)n2)c(OC)c1	none
O=C(Cn1ncc(Cl)c(Cl)c1=O)c1ccc2c(c1)OCCO2	Beta apoptosis 113, Mdm2 MdmX PPI 100 | Mdm2-MdmX conf 82 | FLuc counter 52
O=C(Nc1ccccc1C(=O)O)c1ccc(NC(=O)C2CC2)cc1	none
COc1ccc(NC(=O)CN2C(=O)NC3(CCCCCC3)C2=O)cc1Cl	none
Cc1cc(C)c(NC(=O)c2cccc3c2C(=O)N(C2CCCCC2)C3)c(C)c1	Mdm2 MdmX PPI 63 | Mdm2-MdmX conf inactive
O=[N+]([O-])c1cc(/C=N/NC(=S)Nc2ccccc2Cl)ccc1Cl	Mdm2 MdmX PPI 58.8 | Mdm2-MdmX conf inactive
CCCCc1ccc(NC(=O)CSc2nc(=O)n(CCN(CC)CC)c3c2CCCC3)cc1	Mdm2 MdmX PPI 87.5 | Mdm2-MdmX conf 53.9 | FLuc counter 61.5
O=C(c1cccc(Cl)c1)N1CCN(c2ncnc3c2cnn3-c2ccccc2)CC1	none (no result: Beta apoptosis)
N#CC1=C(N)N2C(=C(C#N)C1c1ccccc1)Sc1ccccc12 (centres undefined)	none
O=Cc1cc(Br)c(OC(=O)N2CCOCC2)c(Br)c1	none
CC(OC(=O)CCc1nc2ccccc2c(=O)[nH]1)C(=O)Nc1cccc(C(F)(F)F)c1 (centres undefined)	none
Cc1nsc(Nc2ccc([N+](=O)[O-])cc2)c1C#N	Mdm2 MdmX PPI 79 | Mdm2-MdmX conf 55 | FLuc counter 89
CC(=O)N1CCN(C(=O)c2cc(S(=O)(=O)N3CCN(c4ccccc4)CC3)ccc2Cl)CC1	none (no result: Beta apoptosis, A1 inh)
Cc1cc2oc(=O)cc(Cn3ncc(Cl)c(Cl)c3=O)c2cc1Cl	Beta apoptosis 110, Mdm2 MdmX PPI 96 | Mdm2-MdmX conf 98 | FLuc counter 54
CCN(CC)c1ccc(/C=N/NC(=O)CCC(=O)NCc2ccccc2)c(O)c1	Beta apoptosis 98, Mdm2 MdmX PPI 71 | Mdm2-MdmX conf 76 | FLuc counter inactive
CC1(C)CC[C@]2(C(=O)O[C@@H]3O[C@H](CO)[C@@H](O)[C@H](O)[C@H]3O)CC[C@]3(C)C(=CCC4[C@@]5(C)CC[C@H](O[C@@H]6O[C@H](C(=O)O)[C@@H](O[C@H]7OC[C@@H](O)[C@@H](O)[C@@H]7O)[C@H](O)[C@H]6O)C(C)(C)C5CC[C@]43C)[C@@H]2C1 (some centres undefined)	none
CCN(CC)c1ncnc2ccc(Br)cc12	Mdm2 MdmX PPI 58 | Mdm2-MdmX conf 52 | FLuc counter 38
O=C1NCN(c2ccccc2)C12CCN(CCCC(c1ccc(F)cc1)c1ccc(F)cc1)CC2	Mdm2 MdmX PPI 99, NTR1 ag 40 | Mdm2-MdmX conf 52 | FLuc counter 73
CCOC(=O)c1c(NC(=S)N2CCCCC2)sc2c1CCN(C(=O)OCC)C2	Mdm2 MdmX PPI 72 | Mdm2-MdmX conf inactive
O=C(Nc1nc(-c2ccc(Cl)s2)cs1)c1ccco1	none
COc1cc2cc(C(=O)Nc3ccc4c(c3)OCCO4)[nH]c2cc1OC	Mdm2 MdmX PPI 65.4 | Mdm2-MdmX conf 48.4 | FLuc counter 71.3
O=C(C[n+]1ccc(C(=O)c2ccccc2)cc1)Nc1ccccc1OC(F)F	none
